Source: PubChem BioAssay (Tox21)
Records with an inconclusive call do not appear. Active and inactive are the calls of the source. Calls follow the shape of the dose curve; as a rule, active = well fitted curve in the direction sought with a large enough effect in the repeat runs; inconclusive = weak or mixed curves; inactive = no such curve, though single readings can be large; an effect the other way counts as inactive or inconclusive.

Columns and labels:
[1] = qHTS RealTime-Glo MT Cell Viability Assay in HepG2 cells - 40 hour (AID 1224870); also: nearly all actives have a fitted effect of over 50% in size
In short: (§1)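 Real-time viability: cells seeded at 600 per well together with NanoLuc and cell-permeant prosubstrate, compounds added after 5 h incubation. Luminescence tracked at 0, 8, 16, 24, 32 and 40 h of exposure.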

[2] = A CellTox Green Cytotoxicity Assay to monitor cytotoxicity in HEK293 cells - 40 hour (AID 1224871); also: nearly all actives have a fitted effect of over 45% in size
In short: (§2)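 HEK293 cells premixed with CellTox Green dye were seeded at 600 cells/well and left 5 h at 37 C/5% CO2 before pin transfer of 23 nL compound in DMSO. Fluorescence from dye bound to dead-cell DNA was read during 40 h treatment.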

[3] = qHTS RealTime-Glo MT Cell Viability Assay in HEK293 cells - 16 hour (AID 1224872); also: top concentration of the series differs between compounds; nearly all actives have a fitted effect of over 50% in size
In short: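 Viability tracked continuously by luminescence as live cells reduce a prosubstrate for NanoLuc; HEK293 cells preincubated 5 h, compound-treated at 37 C, and read at 0, 8, 16, 24, 32 and 40 h.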

[4] = qHTS RealTime-Glo MT Cell Viability Assay in HepG2 cells - 8 hour (AID 1224873); also: nearly all actives have a fitted effect of over 55% in size
In short: as §1

[5] = qHTS RealTime-Glo MT Cell Viability Assay in HEK293 cells - 40 hour (AID 1224874); details: RealTime-Glo luminescence; max response: stronger effect = lower value; also: nearly all actives have a fitted effect of over 50% in size
In short: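 HEK293 cells mixed with RealTime-Glo reagents (NanoLuc plus cell-permeant prosubstrate) at 600 cells/well, preincubated 5 h at 37 C/5% CO2, then given 23 nL compound in DMSO. Nonlytic luminescence from viable cells was read at 0, 8, 16, 24, 32 and 40 h.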

[6] = A CellTox Green Cytotoxicity Assay to monitor cytotoxicity in HEK293 cells - 24 hour (AID 1224875); also: series mostly up to about 77 µM; nearly all actives have a fitted effect of over 45% in size
In short: as §2

[7] = A CellTox Green Cytotoxicity Assay to monitor cytotoxicity in HepG2 cells - 16 hour (AID 1224876); also: nearly all actives have a fitted effect of over 45% in size
In short: (§3)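 HepG2 cells were seeded together with the CellTox Green dye at 600 cells/well, left 5 h at 37 C/5% CO2, then given compounds in DMSO. Fluorescence from dye bound to dead-cell DNA was read repeatedly over 40 h of treatment at 37 C.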

[8] = qHTS RealTime-Glo MT Cell Viability Assay in HepG2 cells - 32 hour (AID 1224877); also: nearly all actives have a fitted effect of over 55% in size
In short: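 Viability was tracked continuously by NanoLuc luminescence from prosubstrate reduced by living HepG2 cells, at successive time points over 40 h of compound exposure. Cells with reagent were preincubated 5 h at 37 °C before compound addition.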

[9] = A CellTox Green Cytotoxicity Assay to monitor cytotoxicity in HepG2 cells - 24 hour (AID 1224878); also: nearly all actives have a fitted effect of over 45% in size
In short: as §3

[10] = A CellTox Green Cytotoxicity Assay to monitor cytotoxicity in HepG2 cells - 40 hour (AID 1224879); also: nearly all actives have a fitted effect of over 40% in size
In short: as §3
% is scaled to controls: 0 for no effect and ±100 for the full control effect.

CCN(CC)c1cccc(O)c1
inactive: Potency [1] | Potency [2] | Potency [3] | Potency [4] | max response [5] 7.38% | Potency [6] | Potency [7] | Potency [8] | Potency [9] | Potency [10]

CCCCCC
inactive: Potency [1] | Potency [2] | Potency [3] | Potency [4] | max response [5] 0.47% | Potency [6] | Potency [7] | Potency [8] | Potency [9] | Potency [10]

CCCCCCC(O)CCCCCCCCCCC(=O)OC (stereo not given)
inactive: Potency [1] | Potency [2] | Potency [3] | Potency [4] | max response [5] -16.2% | Potency [6] | Potency [7] | Potency [8] | Potency [9] | Potency [10]

CCCCCCCC/C=C/C(=O)O
inactive: Potency [1] | Potency [2] | Potency [3] | Potency [4] | max response [5] 8.87% | Potency [6] | Potency [7] | Potency [8] | Potency [9] | Potency [10]

COC(=O)CC(C(C)=O)C(=O)OC (stereo not given)
inactive: Potency [1] | Potency [2] | Potency [3] | Potency [4] | max response [5] 9.23% | Potency [6] | Potency [7] | Potency [8] | Potency [9] | Potency [10]

CC(=O)N[C@@H](Cc1ccc(O)cc1)C(=O)O
inactive: Potency [1] | Potency [2] | Potency [3] | Potency [4] | max response [5] 8.17% | Potency [6] | Potency [7] | Potency [8] | Potency [9] | Potency [10]

Nc1ccc(NC(=O)c2ccc(N)cc2)cc1
inactive: Potency [1] | Potency [2] | Potency [3] | Potency [4] | max response [5] -13% | Potency [6] | Potency [7] | Potency [8] | Potency [9] | Potency [10]

CCN(CC)C(=O)/C(C#N)=C/c1cc(O)c(O)c([N+](=O)[O-])c1
inactive: Potency [1] | Potency [2] | Potency [3] | Potency [4] | max response [5] 29.1% | Potency [6] | Potency [7] | Potency [8] | Potency [9] | Potency [10]

O=C(O)c1cccc(C[C@@H]2COc3ccc(OCc4nc5cc(F)ccc5s4)cc3[C@@H]2O)c1
inactive: Potency [1] | Potency [2] | Potency [3] | Potency [4] | max response [5] 4.74% | Potency [6] | Potency [7] | Potency [8] | Potency [9] | Potency [10]

CC(C(=O)O)c1ccc(C(=O)c2cccs2)cc1 (stereo not given)
inactive: Potency [1] | Potency [2] | Potency [3] | Potency [4] | max response [5] 0.273% | Potency [6] | Potency [7] | Potency [8] | Potency [9] | Potency [10]

COc1ccc(C2C(=O)c3ccccc3C2=O)cc1
inactive: Potency [1] | Potency [2] | Potency [3] | Potency [4] | max response [5] 4.61% | Potency [6] | Potency [7] | Potency [8] | Potency [9] | Potency [10]

CC[C@H]1OC(=O)[C@H](C)[C@@H](O[C@H]2C[C@@](C)(OC)[C@@H](O)[C@H](C)O2)[C@H](C)[C@@H](O[C@@H]2O[C@H](C)C[C@H](N(C)C)[C@H]2O)[C@](C)(O)C[C@@H](C)/C(=N\OCOCCOC)[C@H](C)[C@@H](O)[C@]1(C)O
inactive: Potency [1] | Potency [2] | Potency [3] | Potency [4] | max response [5] -15% | Potency [6] | Potency [7] | Potency [8] | Potency [9] | Potency [10]

CCN(Cc1cccc(S(=O)(=O)O)c1)c1ccc(C(=C2C=CC(=[N+](CC)Cc3cccc(S(=O)(=O)O)c3)C=C2)c2ccccc2S(=O)(=O)[O-])cc1
inactive: Potency [1] | Potency [2] | Potency [3] | Potency [4] | max response [5] -0.266% | Potency [6] | Potency [7] | Potency [8] | Potency [9] | Potency [10]

C=CCOC(=O)COCCC(C)C
inactive: Potency [1] | Potency [2] | Potency [3] | Potency [4] | max response [5] -1.87% | Potency [6] | Potency [7] | Potency [8] | Potency [9] | Potency [10]

Cc1c(C2(c3cc(Br)c(O)c(Br)c3C)OS(=O)(=O)c3ccccc32)cc(Br)c(O)c1Br
inactive: Potency [1] | Potency [2] | Potency [3] | Potency [4] | max response [5] -21.5% | Potency [6] | Potency [7] | Potency [8] | Potency [9] | Potency [10]

COc1ccc(N)c([N+](=O)[O-])c1
inactive: Potency [1] | Potency [2] | Potency [3] | Potency [4] | max response [5] -15.1% | Potency [6] | Potency [7] | Potency [8] | Potency [9] | Potency [10]

CC(=O)C(=O)CC(C)C
inactive: Potency [1] | Potency [2] | Potency [3] | Potency [4] | max response [5] 9.63% | Potency [6] | Potency [7] | Potency [8] | Potency [9] | Potency [10]

CC(C)(C(=O)c1cccnc1)c1cccnc1
inactive: Potency [1] | Potency [2] | Potency [3] | Potency [4] | max response [5] 6.53% | Potency [6] | Potency [7] | Potency [8] | Potency [9] | Potency [10]

CCNc1nc(N)nc(Cl)n1
inactive: Potency [1] | Potency [2] | Potency [3] | Potency [4] | max response [5] 9.34% | Potency [6] | Potency [7] | Potency [8] | Potency [9] | Potency [10]

C/C(C=O)=C\c1ccccc1
inactive: Potency [1] | Potency [2] | Potency [3] | Potency [4] | max response [5] 0.492% | Potency [6] | Potency [7] | Potency [8] | Potency [9] | Potency [10]

C=C(C)c1ccccc1
inactive: Potency [1] | Potency [2] | Potency [3] | Potency [4] | max response [5] 1.05% | Potency [6] | Potency [7] | Potency [8] | Potency [9] | Potency [10]

COC(C)(C)OC
inactive: Potency [1] | Potency [2] | Potency [3] | Potency [4] | max response [5] 15.9% | Potency [6] | Potency [7] | Potency [8] | Potency [9] | Potency [10]
